The full ranking holds about 16,000 sequences; the median of “rpm ratio (pull-down/input)” is about 0.94, and the highest 2% start at about 1.7. The full list was thinned out, with the highest values kept by preference.
target: T1, MBP-FoxP1dN (Mus musculus, UniProt P58462 326-579); assay: PD-seq (MBP pull-down with sequencing); 20 mM Tris-HCl pH 7.5, 100 mM NaCl, 1.5 mM MgCl2, 0.4 uM protein, 0.1 uM dsDNA library, 30 min, room temperature, amylose pull-down; high values mean tight binding; settings: protein: recombinant; tags: His6-MBP; chain copies: 2; dsDNA, one strand shown
T1 sequence: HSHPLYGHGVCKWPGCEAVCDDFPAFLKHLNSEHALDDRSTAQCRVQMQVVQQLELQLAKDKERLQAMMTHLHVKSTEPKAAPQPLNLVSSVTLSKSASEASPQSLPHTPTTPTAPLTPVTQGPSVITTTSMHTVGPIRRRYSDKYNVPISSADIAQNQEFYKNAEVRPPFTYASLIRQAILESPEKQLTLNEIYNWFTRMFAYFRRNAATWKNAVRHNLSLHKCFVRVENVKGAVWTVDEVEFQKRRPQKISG
Method in brief: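 Amylose resin was used to capture complexes formed during 30 min at room temperature in Tris pH 7.5 buffer with NaCl and MgCl2 between 0.4 µM His6-MBP-tagged mouse FoxP3 or FoxP1 fragment lacking the N-terminus, expressed in E. coli, and 0.1 µM Klenow-filled double-stranded degenerate DNA library. After three washes, the DNA was released with proteinase K, barcoded by PCR and sequenced on Illumina. Binding is pooled-replicate reads-per-million enrichment, pull-down over input.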

Row | Sequence | binding signal
1 | GATGATTGTTCTCCCAGCTGATGAATTGTATATTTCGAGTAAACAAATTTTCCTAATCTTTCTGTTCAAGCGCCATCTAC | 1.52 RPM ratio (pull-down/input)
2 | GATGATTGTTCTCCCAGCTGATGAATTATCGATATCGAGTAAACAAATTTTCCTAATCTTTCTGTTCAAGCGCCATCTAC | 1.08 RPM ratio (pull-down/input)
3 | GATGATTGTTCTCCCAGCTGATGAATTAATTCAATCGAGTAAACAAATTTTCCTAATCTTTCTGTTCAAGCGCCATCTAC | 0.961 RPM ratio (pull-down/input)
4 | GATGATTGTTCTCCCAGCTGATGAATTCTTTGATTCGAGTAAACAAATTTTCCTAATCTTTCTGTTCAAGCGCCATCTAC | 0.885 RPM ratio (pull-down/input)
5 | GATGATTGTTCTCCCAGCTGATGAATTGCATTCATCGAGTAAACAAATTTTCCTAATCTTTCTGTTCAAGCGCCATCTAC | 1.46 RPM ratio (pull-down/input)
6 | GATGATTGTTCTCCCAGCTGATGAATTCCTAATATCGAGTAAACAAATTTTCCTAATCTTTCTGTTCAAGCGCCATCTAC | 1.07 RPM ratio (pull-down/input)
7 | GATGATTGTTCTCCCAGCTGATGAATTATAATTCTCGAGTAAACAAATTTTCCTAATCTTTCTGTTCAAGCGCCATCTAC | 0.978 RPM ratio (pull-down/input)
8 | GATGATTGTTCTCCCAGCTGATGAATTGTTTTAGTCGAGTAAACAAATTTTCCTAATCTTTCTGTTCAAGCGCCATCTAC | 1.44 RPM ratio (pull-down/input)
9 | GATGATTGTTCTCCCAGCTGATGAATTTAACTATTCGAGTAAACAAATTTTCCTAATCTTTCTGTTCAAGCGCCATCTAC | 0.876 RPM ratio (pull-down/input)
10 | GATGATTGTTCTCCCAGCTGATGAATTTGATGTGTCGAGTAAACAAATTTTCCTAATCTTTCTGTTCAAGCGCCATCTAC | 1.16 RPM ratio (pull-down/input)
11 | GATGATTGTTCTCCCAGCTGATGAATTTAAGGACTCGAGTAAACAAATTTTCCTAATCTTTCTGTTCAAGCGCCATCTAC | 0.845 RPM ratio (pull-down/input)
12 | GATGATTGTTCTCCCAGCTGATGAATTGTTACCTTCGAGTAAACAAATTTTCCTAATCTTTCTGTTCAAGCGCCATCTAC | 1.25 RPM ratio (pull-down/input)
13 | GATGATTGTTCTCCCAGCTGATGAATTCCTTGTGTCGAGTAAACAAATTTTCCTAATCTTTCTGTTCAAGCGCCATCTAC | 0.961 RPM ratio (pull-down/input)
14 | GATGATTGTTCTCCCAGCTGATGAATTATTGTTTTCGAGTAAACAAATTTTCCTAATCTTTCTGTTCAAGCGCCATCTAC | 2.83 RPM ratio (pull-down/input)
15 | GATGATTGTTCTCCCAGCTGATGAATTATGAATATCGAGTAAACAAATTTTCCTAATCTTTCTGTTCAAGCGCCATCTAC | 1.07 RPM ratio (pull-down/input)
16 | GATGATTGTTCTCCCAGCTGATGAATTTTGTTGGTCGAGTAAACAAATTTTCCTAATCTTTCTGTTCAAGCGCCATCTAC | 2.26 RPM ratio (pull-down/input)
17 | GATGATTGTTCTCCCAGCTGATGAATTTTATTGATCGAGTAAACAAATTTTCCTAATCTTTCTGTTCAAGCGCCATCTAC | 2.45 RPM ratio (pull-down/input)

Row | Sequence | binding signal
18 | GATGATTGTTCTCCCAGCTGATGAATTGAGTCAATCGAGTAAACAAATTTTCCTAATCTTTCTGTTCAAGCGCCATCTAC | 1.01 RPM ratio (pull-down/input)
19 | GATGATTGTTCTCCCAGCTGATGAATTCTCCTATTCGAGTAAACAAATTTTCCTAATCTTTCTGTTCAAGCGCCATCTAC | 0.943 RPM ratio (pull-down/input)
20 | GATGATTGTTCTCCCAGCTGATGAATTTTGTTGTTCGAGTAAACAAATTTTCCTAATCTTTCTGTTCAAGCGCCATCTAC | 2.84 RPM ratio (pull-down/input)
21 | GATGATTGTTCTCCCAGCTGATGAATTTAGTAAATCGAGTAAACAAATTTTCCTAATCTTTCTGTTCAAGCGCCATCTAC | 1.58 RPM ratio (pull-down/input)
22 | GATGATTGTTCTCCCAGCTGATGAATTACACTCGTCGAGTAAACAAATTTTCCTAATCTTTCTGTTCAAGCGCCATCTAC | 1.15 RPM ratio (pull-down/input)
23 | GATGATTGTTCTCCCAGCTGATGAATTGTCAACATCGAGTAAACAAATTTTCCTAATCTTTCTGTTCAAGCGCCATCTAC | 2.76 RPM ratio (pull-down/input)
24 | GATGATTGTTCTCCCAGCTGATGAATTTGATAGCTCGAGTAAACAAATTTTCCTAATCTTTCTGTTCAAGCGCCATCTAC | 0.868 RPM ratio (pull-down/input)
25 | GATGATTGTTCTCCCAGCTGATGAATTTTTACTATCGAGTAAACAAATTTTCCTAATCTTTCTGTTCAAGCGCCATCTAC | 1.1 RPM ratio (pull-down/input)
26 | GATGATTGTTCTCCCAGCTGATGAATTGGAATATTCGAGTAAACAAATTTTCCTAATCTTTCTGTTCAAGCGCCATCTAC | 0.93 RPM ratio (pull-down/input)
27 | GATGATTGTTCTCCCAGCTGATGAATTGAAATTATCGAGTAAACAAATTTTCCTAATCTTTCTGTTCAAGCGCCATCTAC | 1.01 RPM ratio (pull-down/input)
28 | GATGATTGTTCTCCCAGCTGATGAATTGTCCTCCTCGAGTAAACAAATTTTCCTAATCTTTCTGTTCAAGCGCCATCTAC | 1.03 RPM ratio (pull-down/input)
29 | GATGATTGTTCTCCCAGCTGATGAATTAAACAGATCGAGTAAACAAATTTTCCTAATCTTTCTGTTCAAGCGCCATCTAC | 1.27 RPM ratio (pull-down/input)
30 | GATGATTGTTCTCCCAGCTGATGAATTGGCTTAGTCGAGTAAACAAATTTTCCTAATCTTTCTGTTCAAGCGCCATCTAC | 0.844 RPM ratio (pull-down/input)
31 | GATGATTGTTCTCCCAGCTGATGAATTCTTTTTTTCGAGTAAACAAATTTTCCTAATCTTTCTGTTCAAGCGCCATCTAC | 1.07 RPM ratio (pull-down/input)
32 | GATGATTGTTCTCCCAGCTGATGAATTTTATGAATCGAGTAAACAAATTTTCCTAATCTTTCTGTTCAAGCGCCATCTAC | 0.942 RPM ratio (pull-down/input)
33 | GATGATTGTTCTCCCAGCTGATGAATTCGCCCGATCGAGTAAACAAATTTTCCTAATCTTTCTGTTCAAGCGCCATCTAC | 0.901 RPM ratio (pull-down/input)
